From PubChem BioAssay (EPA / NIEHS) come the findings set out here.

Read-out in assay [1]: Tumor necrosis factor receptor 1 (TNFRSF1A), TNFRSF1A (gene 7132)
Nature of the assay: LTEA_HepaRG_TNFRSF1A: Life Technologies and Expression Analysis (LTEA) Assay for Tumor necrosis factor receptor 1 (TNFRSF1A) using HepaRG (AID 2283535; active means hit-call score of the fitted dose curve at least 0.9, where 1 is the maximum; inactive means score below 0.9). Particulars: mRNA level, 48 h; actives raise or lower the signal. An outline of the steps:
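Differentiated human HepaRG cells were exposed in duplicate for 48 h in serum-free induction medium to eight concentrations (top 100 uM, half-log steps, 0.5% DMSO). TNFRSF1A mRNA was quantified by qRT-PCR, normalized to ACTB, GAPDH and POLR2A, then fitted bidirectionally against DMSO.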

Read-out in assay [2]: Thyroid Hormone Responsive (THRSP), THRSP (gene 7069)
Nature of the assay: LTEA_HepaRG_THRSP: Life Technologies and Expression Analysis (LTEA) Assay for Thyroid Hormone Responsive (THRSP) using HepaRG (AID 2283536; active means hit-call score of the fitted dose curve at least 0.9, where 1 is the maximum; inactive means score below 0.9). Particulars: mRNA level, 48 h; actives raise or lower the signal. Summed up: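 Cell model: human HepaRG, approx. 100,000 cells/well, 0.5% DMSO vehicle. Exposure lasts 48 h; phenobarbital 1 mM serves as induction positive control. Gene expression is measured by qRT-PCR against three endogenous control genes.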

Read-out in assay [3]: Cellular tumor antigen p53 (Homo sapiens) (UniProt P04637)
Nature of the assay: LTEA_HepaRG_TP53: Life Technologies and Expression Analysis (LTEA) Assay for Tumor Protein P53 (TP53) using HepaRG (AID 2283537; active means hit-call score of the fitted dose curve at least 0.9, where 1 is the maximum; inactive means score below 0.9). The note with it: mRNA level, 48 h; actives raise or lower the signal. Summed up: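 Read-out is TP53 transcript level by microfluidic qRT-PCR, normalised to three housekeeping genes and fitted bidirectionally against DMSO. Human HepaRG cells received compounds for 48 h, highest concentration 100 uM.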

Read-out in assay [4]: UDP glucuronosyltransferase (UGT1A1), UGT1A1 (gene 54658)
Description: LTEA_HepaRG_UGT1A1: Life Technologies and Expression Analysis (LTEA) Assay for UDP glucuronosyltransferase (UGT1A1) using HepaRG (AID 2283538; active means hit-call score of the fitted dose curve at least 0.9, where 1 is the maximum; inactive means score below 0.9). Particulars: mRNA level, 48 h; actives raise or lower the signal. Summed up:
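UGT1A1 transcript level, measured by qRT-PCR with three housekeeping genes for normalization, after 48 h treatment of human HepaRG cells (0.5% DMSO, duplicates, up to 100 uM, half-log steps, 8 points). Curves fit both directions against DMSO baseline.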

Read-out in assay [5]: UDP glucuronosyltransferase (UGT1A6), UGT1A6 (gene 54578)
Description: LTEA_HepaRG_UGT1A6: Life Technologies and Expression Analysis (LTEA) Assay for UDP glucuronosyltransferase (UGT1A6) using HepaRG (AID 2283539; active means hit-call score of the fitted dose curve at least 0.9, where 1 is the maximum; inactive means score below 0.9). Particulars: mRNA level, 48 h; actives raise or lower the signal. Summed up:
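Human HepaRG cells were dosed for 48 h in serum-free induction medium with 0.5% DMSO vehicle, eight-point half-log series from 100 uM, in duplicate. UGT1A6 mRNA was measured by qRT-PCR, normalized to ACTB, GAPDH, POLR2A, and fitted bidirectionally against DMSO.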

Read-out in assay [6]: X-box binding protein 1 (XBP1), XBP1 (gene 7494)
Description: LTEA_HepaRG_XBP1: Life Technologies and Expression Analysis (LTEA) Assay for X-box binding protein 1 (XBP1) using HepaRG (AID 2283540; active means hit-call score of the fitted dose curve at least 0.9, where 1 is the maximum; inactive means score below 0.9). Particulars: mRNA level, 48 h; actives raise or lower the signal. An outline of the steps:
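Differentiated human HepaRG cells in serum-free induction medium were exposed in duplicate for 48 h to eight half-log concentrations up to 100 uM in 0.5% DMSO. XBP1 mRNA was quantified by qRT-PCR, normalised to ACTB, GAPDH and POLR2A, with bidirectional fitting against DMSO.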

The nature of assay [7]: LTEA_HepaRG_LDH_cytotoxicity: Cytotoxicity Assessment in the Life Technologies and Expression Analysis (LTEA) Assay (AID 2283563).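 On AC50: LDH activity released into spent culture medium as a marker of cell death.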 An outline of the steps: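 Differentiated human HepaRG cells, plated 48 h beforehand, were switched to serum-free induction medium and exposed for 48 h to eight half-log concentrations (top 100 uM) in 0.5% DMSO. LDH was measured in spent medium; activity was fitted relative to DMSO vehicle.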

The nature of assay [8]: TOX21_p53_BLA_p2_viability: Viability Assessment in the Tox21 HCT-116 p53 Agonism Beta-lactamase Assay, Phase 2 (AID 2283591).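 Further: compound exposure lasted 16 h at 37 °C; actives lower the ATP signal meaning cytotoxicity.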 Summed up:
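HCT-116 p53-bla cells (4000/well) rested 5 h at 37C, then received compounds in DMSO (217-fold dilution) for 16 h at 37C, 5% CO2. After the CCF4 read, CellTiter-Glo was added; ATP luminescence was read after 30 min at room temperature.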

Assay [9] concerns the target Cellular tumor antigen p53 (Homo sapiens) (UniProt P04637). Description: TOX21_p53_BLA_p2_ratio: Tox21 HCT-116 p53 Agonism Beta-lactamase Assay, Ratio, Phase 2 (AID 2283592). An outline of the steps:
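Ratio endpoint: beta-lactamase cleavage of CCF4-AM, blue (460 nm) over green (530 nm). HCT116 reporter line; 16 h treatment, 37C; substrate 2 h RT.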

Assay [10] in a line: ATG_XTT_Cytotoxicity: Cytotoxicity Assessment in the Attagene TRANS-FACTORIAL HepG2 Assay (AID 2283584). Summed up: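 HepG2 human liver cells, transiently transfected with multiple GAL4-UAS reporter units, were dosed and read at 24 h by XTT as cell number. Loss of signal was fitted relative to DMSO negative control baseline.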

Several values for one entry are separate records, joined by “and”; a condition that tells them apart may be missing. Equal entries are not always repeated. Records with an inconclusive call do not appear. Activity calls are given as the source filed them. How the source made its calls, unless noted: active means hit-call score of the fitted dose curve at least 0.9, where 1 is the maximum; inconclusive means response in the unintended direction; inactive means score below 0.9.

Chain of Cellular tumor antigen p53 (Homo sapiens) (P04637 whole entry, looked up): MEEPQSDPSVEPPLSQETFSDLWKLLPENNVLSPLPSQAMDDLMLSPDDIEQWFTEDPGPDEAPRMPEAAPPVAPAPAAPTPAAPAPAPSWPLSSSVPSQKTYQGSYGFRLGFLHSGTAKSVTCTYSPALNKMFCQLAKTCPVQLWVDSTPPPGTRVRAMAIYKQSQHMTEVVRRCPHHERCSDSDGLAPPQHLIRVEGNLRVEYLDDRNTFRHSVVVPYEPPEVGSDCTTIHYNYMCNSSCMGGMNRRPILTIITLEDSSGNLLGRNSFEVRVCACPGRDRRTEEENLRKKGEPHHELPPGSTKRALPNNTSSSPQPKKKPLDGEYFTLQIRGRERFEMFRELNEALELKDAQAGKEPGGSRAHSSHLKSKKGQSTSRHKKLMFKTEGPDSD

For orientation: AC50 means the concentration giving half of the maximal activity seen. In the case of `OC12N=C(c3ccccc3)SC1Cc1cc(Cl)ccc12` (stereo not given), the compound was called inactive in [1], in assay [5], in [7] and in assay [8]. The AC50 in assay [2] was 16.2 µM (active); in assay [3], 26 µM (active); in assay [4] it was 2.54 µM (active); in assay [6], 3.94 µM (active); in [9], 71.5 µM (active).
Turning to `CO[C@H]1/C=C/O[C@@]2(C)Oc3c(C)c(O)c4c(O)c(c(/C=N/N5CCN(C)CC5)c(O)c4c3C2=O)NC(=O)/C(C)=C\C=C\[C@H](C)[C@H](O)[C@@H](C)[C@@H](O)[C@@H](C)[C@H](OC(C)=O)[C@@H]1C`, the compound was classed as inactive in [1], in assay [3], in [5], in assay [6], in assay [7] and in assay [10]. For the same compound, the compound was classed as inactive in assay [8] and in assay [9]. The AC50 in [2] is 12 µM (active); in assay [4] it was 0.395 µM (active).
For the compound `CC(C)(O)c1ccc(CNC(=O)c2cccnc2Oc2ccc3nonc3c2)cc1`, the call in [1], in [3], in assay [5], in assay [7], in [8] and in assay [9] was inactive. Moreover, the AC50 is 60.8 µM (active) in assay [2] and 9.41 µM (active) in assay [4].
Regarding `O=C(O)Cc1cc(I)c(Oc2ccc(O)c(I)c2)c(I)c1`, the call in [1], in assay [7] and in [10] was inactive. The AC50 in assay [2] was 81.7 µM (active); in assay [3], 79.6 µM (active); in [4], 95.7 µM (active); in assay [5], 77.9 µM (active); in [8] it was 2.06 µM (active) and 5.75 µM (active); in [9], 899 nM (active) and 4.4 µM (active).
In the case of `CCCCOC(=O)c1ccc(O)cc1`, the call in [1], in [2], in assay [3], in assay [4], in assay [5] and in [7] was inactive. Further, the call in [10], in assay [8] and in assay [9] was inactive.
With `CCCCCc1ccc(N)cc1`, the result in [1], in assay [2], in [3], in assay [4], in assay [5] and in [7] was inactive. In addition, the call in [10], in [8] and in assay [9] was inactive.
On to `O=C1O[C@H]([C@@H](O)CO)C(O)=C1O`, for which the compound was called inactive in [1], in assay [2], in assay [3], in [4], in assay [5] and in [7]. The call in assay [10], in [8] and in assay [9] was inactive.
For `CN1C(=O)CC[C@H]1c1cccnc1`, the result in assay [1], in assay [2], in assay [3], in assay [4], in [5] and in assay [7] was inactive. The compound was called inactive in assay [10], in [8] and in assay [9].
`CCCOC(=O)c1cc(O)c(O)c(O)c1`: the call in assay [1], in [2], in [3], in assay [5], in assay [7] and in [8] was inactive. Further, the outcome in assay [9] was inactive. For the same compound, in assay [4], the AC50 is 1.73 µM (active).
On to `NCc1cccc(C2CCN(C(=O)c3ccc(C#Cc4ccccc4F)o3)CC2)c1`, for which the AC50 was 91.9 µM (active) in [1]; 83.9 µM (active) in assay [2]; 86.3 µM (active) in assay [4]; 93.1 µM (active) in [5]; 81.4 µM (active) in [7]; 68.9 µM (active) in [8]. Besides, the AC50 in [9] is 86.2 µM (active). In addition, the compound was called inactive in assay [3].
As to `CC(C)(C)c1csc(-c2cc3cc(OCc4ccccc4CC(=O)O)ccc3o2)n1`, the AC50 was 83.2 µM (active) in assay [1]; 82.4 µM (active) in assay [3]; 85.5 µM (active) in [4]; 77.2 µM (active) in assay [5]; 76.6 µM (active) in assay [7]; 25.5 µM (active) in assay [8]. Also, in assay [9], the AC50 was 36.2 µM (active). The result in assay [2] and in assay [10] was inactive.
On to `Oc1ccccc1`, for which the compound was called inactive in assay [1], in [2], in assay [3], in assay [4], in assay [5] and in assay [7]. Further, the result in [8] and in assay [9] was inactive.
Take `CN1C(=O)N(c2ccccc2Br)Cc2cnc(Nc3ccc4c(c3)OCC(CO)O4)nc21` (stereo not given): the AC50 in assay [1] is 83.7 µM (active); in assay [4], 85.6 µM (active); in [5] it was 81.5 µM (active); in assay [7], 67.9 µM (active); in assay [8], 70.4 µM (active); in assay [9], 4.26 µM (active). Also, the result in assay [2], in assay [3] and in [10] was inactive.
For the compound `COc1cc(C(=O)NC2CCN(C)CC2)ccc1Nc1ncc2c(n1)N(C1CCCC1)CC(F)(F)C(=O)N2C`, the AC50 is 4.65 µM (active) in assay [1]; 0.923 µM (active) in assay [2]; 8 µM (active) in assay [3]; 21 µM (active) in [4]; 8.85 µM (active) in assay [5]; 16.5 µM (active) in [7]. Also, the results for the AC50 in [8] and in assay [9] were 47.4 µM (active) and 0.00393 µM (active), respectively. The call in assay [10] was inactive.
For `Clc1cc(Cl)c2c(c1)N=C1CCCCCN1C2`, the result in assay [1], in assay [2], in assay [3], in assay [4], in [5] and in assay [7] was inactive. Also, the compound was called inactive in assay [8] and in assay [9].
Take `CN(C[C@@H](CC[N+]12CCC(C3CCCCC3)(CC1)CC2)c1ccc(Cl)c(Cl)c1)C(=O)c1cc(C(F)(F)F)cc(C(F)(F)F)c1`: the result in assay [1] and in assay [3] was inactive. Moreover, the AC50 is 4.72 µM (active) in [2]; 6.65 µM (active) in [4]; 1.66 µM (active) in assay [5]; 26.6 µM (active) in assay [7]; 25.9 µM (active) in assay [8]; 64.8 µM (active) in [9].
Consider `c1ccc2ccccc2c1`, for which the call in assay [1], in assay [2], in [3], in assay [5], in [7] and in assay [10] was inactive. The call in assay [8] and in assay [9] was inactive. In assay [4], the AC50 was 17.4 µM (active).
Consider `CCN(Cc1cccc(S(=O)(=O)O)c1)c1ccc(C(=C2C=CC(=[N+](CC)Cc3cccc(S(=O)(=O)O)c3)C=C2)c2ccccc2S(=O)(=O)[O-])cc1`, for which the call in assay [1], in [2], in assay [3], in assay [4], in assay [5] and in assay [7] was inactive. The compound was called inactive in assay [10] and in [9]. For the same compound, the AC50 in assay [8] is 19.4 µM (active).
`CCCCCCCCCCCCO`: the compound was classed as inactive in [1], in [2], in [3], in assay [4], in assay [5] and in assay [7]. The call in assay [8] and in [9] was inactive.
